This note sets out measurements from PubChem BioAssay (EPA / NIEHS).

Assay [1] in a line: BSK_LPS_PGE2: BioMAP Diversity Plus: LPS Assay for Prostaglandin E2 (PGE2) Biomarker Activity (AID 2283082). Conditions: primary human HUVEC with PBMC; actives raise or lower the signal. Put shortly: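 Endpoint derived from bidirectional curve fitting versus DMSO of ELISA-measured PGE2 in LPS-stimulated human primary vascular co-culture (HUVEC with PBMC) harvested at 24 h.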

Read-out in assay [2]: Macrophage colony-stimulating factor (MCSF), CSF1 (gene 1435)
As to the kind of experiment: BSK_LPS_MCSF: BioMAP Diversity Plus: LPS Assay for Macrophage colony-stimulating factor (MCSF) Biomarker Activity (AID 2283083). Conditions: primary human HUVEC with PBMC; actives raise or lower the signal. Put shortly: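 HUVEC–PBMC co-culture, M-CSF measured by ELISA 24 h after chemical dosing. Fitted in both directions relative to DMSO as negative control; overt cytotoxicity assessed by SRB total-protein staining in parallel cultures.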

Read-out in assay [3]: Tissue Factor, F3 (gene 2152)
As to the kind of experiment: BSK_LPS_TissueFactor: BioMAP Diversity Plus: LPS Assay for Tissue Factor Biomarker Activity (AID 2283084). To be noted: primary human HUVEC with PBMC; actives raise or lower the signal. Put shortly: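 Human umbilical vein endothelial cells co-cultured with PBMC were dosed with compound. Cell-surface CD142 was measured by ELISA 24 h later. Activity was fitted bidirectionally against DMSO, with SRB total-protein staining in parallel cultures for cytotoxicity.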

Read-out in assay [4]: Tumor necrosis factor (Homo sapiens) (UniProt P01375)
As to the kind of experiment: BSK_LPS_TNFa: BioMAP Diversity Plus: LPS Assay for Tumour Necrosis Factor alpha (TNFa) Biomarker Activity (AID 2283085). Conditions: primary human HUVEC with PBMC; actives raise or lower the signal. Put shortly:
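Primary human vascular co-culture of HUVEC and PBMC; TNFa ELISA 24 h after treatment, analysed as increase or decrease relative to DMSO control.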

Read-out in assay [5]: Vascular cell adhesion molecule 1 (VCAM1), VCAM1 (gene 7412)
Kind of assay: BSK_LPS_VCAM1: BioMAP Diversity Plus: LPS Assay for Vascular cell adhesion molecule 1 (VCAM1) Biomarker Activity (AID 2283086). To be noted: primary human HUVEC with PBMC; actives raise or lower the signal. Put shortly: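 Primary human vascular co-culture (umbilical vein endothelium plus PBMC) stimulated with LPS received chemical; 24 h later VCAM-1 was read by ELISA. Overt cytotoxicity was assessed by sulforhodamine B staining of parallel cultures at the same time point.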

Read-out in the next assay: CD38, CD38 (gene 952)
As to the kind of experiment: BSK_SAg_CD38: BioMAP Diversity Plus: SAg Assay for CD38 Biomarker Activity (AID 2283087). To be noted: primary human HUVEC with PBMC; actives raise or lower the signal. In short, it runs like this:
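Fluorescence ELISA of cell-surface CD38 served as the read-out, with either increase or decrease fitted against DMSO controls. Cells were a human umbilical vein endothelium plus PBMC co-culture under SEB/TSST-1 stimulation, measured 24 h after dosing.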

Read-out in another assay: CD40, CD40 (gene 958)
As to the kind of experiment: BSK_SAg_CD40: BioMAP Diversity Plus: SAg Assay for CD40 Biomarker Activity (AID 2283088). Conditions: primary human HUVEC with PBMC; actives raise or lower the signal. In short, it runs like this: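 HUVEC plus PBMC co-culture, superantigen-activated, with CD40 read by ELISA 24 h after dosing. Curves fitted in both directions against DMSO. Overt cytotoxicity checked by parallel SRB total-protein staining.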

Read-out in another assay: CD69, CD69 (gene 969)
As to the kind of experiment: BSK_SAg_CD69: BioMAP Diversity Plus: SAg Assay for CD69 Biomarker Activity (AID 2283089).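 As to AC50: cell surface CD69 protein quantified by ELISA with fluorescence detection.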 Conditions: primary human HUVEC with PBMC; actives raise or lower the signal. Put shortly: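 Values derive from bidirectional fitting relative to DMSO vehicle. Cells: umbilical vein endothelium plus peripheral blood mononuclear cells, treated 24 h before fluorescent ELISA for CD69.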

Read-out in assay [6]: Monocyte Chemoattractant Protein-1 (MCP1), CCL2 (gene 6347)
As to the kind of experiment: BSK_SAg_MCP1: BioMAP Diversity Plus: SAg Assay for Monocyte Chemoattractant Protein-1 (MCP1) Biomarker Activity (AID 2283090). To be noted: primary human HUVEC with PBMC; actives raise or lower the signal. Put shortly: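 MCP-1 levels in the endothelial–PBMC SAg co-culture were quantified by ELISA at 24 h post-dosing; both increases and decreases versus DMSO scored. Cytotoxicity monitored by SRB total protein in parallel cultures.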

Read-out in assay [7]: E-selectin (Homo sapiens) (UniProt P16581)
Kind of assay: BSK_SAg_Eselectin: BioMAP Diversity Plus: SAg Assay for Eselectin Biomarker Activity (AID 2283091). Conditions: primary human HUVEC with PBMC; actives raise or lower the signal. Put shortly:
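Human umbilical vein endothelial cells co-cultured with peripheral blood mononuclear cells, SAg system. E-selectin is measured by ELISA 24 h after dosing and fitted bidirectionally against DMSO. Cytotoxicity is checked by SRB staining of parallel cultures.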

Read-out in assay [8]: Interleukin-8 (IL8), CXCL8 (gene 3576)
Kind of assay: BSK_SAg_IL8: BioMAP Diversity Plus: SAg Assay for Interleukin-8 (IL8) Biomarker Activity (AID 2283094). To be noted: primary human HUVEC with PBMC; actives raise or lower the signal. Put shortly: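 In this co-culture of human umbilical vein endothelium with peripheral blood mononuclear cells, IL-8 is assayed by ELISA at 24 h. DMSO serves as baseline for bidirectional curve fitting.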

A short description of assay [9]: BSK_SAg_Proliferation: Cell Proliferation Assessment in the BioMAP Diversity Plus: SAg Assay (AID 2283095).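 Also: relative cell number as total protein by SRB absorbance in sub-confluent culture.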 To be noted: primary human HUVEC with PBMC. Put shortly:
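Readout is SRB-stained protein (560 nm) in a primary human HUVEC and PBMC co-culture; sub-confluent cultures are read at 96 h. Activity is fitted bidirectionally using DMSO as baseline.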

A short description of assay [10]: BSK_SAg_SRB: Viability Assessment in the BioMAP Diversity Plus: SAg Assay (AID 2283096).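 Also: cells read one day after compound addition; hits may be either gain or loss of signal compared with DMSO.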 Conditions: primary human HUVEC with PBMC. In short, it runs like this: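 Total protein by sulforhodamine B staining, 24 h after dosing, in HUVEC–PBMC co-culture; DMSO-referenced bidirectional fitting.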
For assay [11], the target named is human CYP1A1, CYP1A1 (gene 1543) (UniProt P04798). As to the kind of experiment: NVS_ADME_hCYP1A1: NovaScreen (NVS) CYP450-related Enzyme Activity (ADME) Assay for human CYP1A1 (AID 2283100; active = hit-call score of the fitted dose curve at least 0.9, where 1 is the maximum). Put shortly: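 Recombinant CYP1A1 with a fluorogenic substrate, cell-free, read 1 h after dosing; acetonitrile as negative control. Single-concentration screen at 10 uM in duplicate, then concentration-response up to 20 uM for chemicals meeting ~30% inhibition threshold.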

The target of assay [12] is human CYP2D6, CYP2D6 (gene 1565) (UniProt P10635). Kind of assay: NVS_ADME_hCYP2D6: NovaScreen (NVS) CYP450-related Enzyme Activity (ADME) Assay for human CYP2D6 (AID 2283107; active = hit-call score of the fitted dose curve at least 0.9, where 1 is the maximum). Put shortly: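 Cell-free assay using recombinant human CYP2D6 expressed in insect cells, with a fluorogenic substrate read after 1 h. Primary screen in duplicate at 10 uM; actives followed up in concentration series. Loss of signal fitted relative to acetonitrile.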

Assay [13] can be described thus: BSK_SAg_PBMCCytotoxicity: PBMC Cytotoxicity Assessment in the BioMAP Diversity Plus: SAg Assay (AID 2283093).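 Also: PBMC viability measured as Alamar Blue reduction fluorescence at 546/580 nm; fitted both ways against DMSO so a hit may be loss or gain of signal.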 To be noted: primary human HUVEC with PBMC. In short, it runs like this: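 Compound added to 75,000 PBMC/well for 1 h; SEB and TSST-1 then added at 20 ng/mL final each; 90 h incubation; Alamar Blue 6 h; read 546/580 nm ex/em. Activity fitted bidirectionally relative to DMSO baseline.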

Inconclusive results are not listed. Calls of active or inactive are those of the source. The calls were made as follows, unless noted: active = hit-call score of the fitted dose curve at least 0.9, where 1 is the maximum; inactive = score below 0.9.

Chain of E-selectin (Homo sapiens) (P16581 whole entry, looked up): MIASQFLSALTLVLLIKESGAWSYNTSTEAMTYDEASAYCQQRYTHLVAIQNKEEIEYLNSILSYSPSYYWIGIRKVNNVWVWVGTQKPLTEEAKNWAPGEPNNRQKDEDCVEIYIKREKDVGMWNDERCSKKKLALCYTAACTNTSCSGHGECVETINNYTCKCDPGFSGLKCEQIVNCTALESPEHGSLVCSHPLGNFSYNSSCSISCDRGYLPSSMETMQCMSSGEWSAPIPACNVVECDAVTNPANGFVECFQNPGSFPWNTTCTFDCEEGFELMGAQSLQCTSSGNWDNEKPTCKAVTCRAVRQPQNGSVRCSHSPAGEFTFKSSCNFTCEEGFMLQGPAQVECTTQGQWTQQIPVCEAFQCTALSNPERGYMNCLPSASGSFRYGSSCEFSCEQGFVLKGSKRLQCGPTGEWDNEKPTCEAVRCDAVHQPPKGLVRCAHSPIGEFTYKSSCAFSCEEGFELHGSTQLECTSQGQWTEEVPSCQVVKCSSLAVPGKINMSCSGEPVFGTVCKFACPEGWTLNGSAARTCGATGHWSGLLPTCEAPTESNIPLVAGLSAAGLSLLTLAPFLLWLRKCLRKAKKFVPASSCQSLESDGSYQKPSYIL
Chain of Tumor necrosis factor (Homo sapiens) (P01375 whole entry, looked up): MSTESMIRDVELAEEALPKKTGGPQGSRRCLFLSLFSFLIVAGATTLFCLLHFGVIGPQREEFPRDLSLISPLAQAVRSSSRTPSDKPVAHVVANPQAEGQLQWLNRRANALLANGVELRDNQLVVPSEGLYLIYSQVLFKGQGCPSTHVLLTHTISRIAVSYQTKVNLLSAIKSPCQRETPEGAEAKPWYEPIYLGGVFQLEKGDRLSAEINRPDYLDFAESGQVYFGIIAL
Chain of human CYP1A1, CYP1A1 (gene 1543) (P04798 whole entry, looked up): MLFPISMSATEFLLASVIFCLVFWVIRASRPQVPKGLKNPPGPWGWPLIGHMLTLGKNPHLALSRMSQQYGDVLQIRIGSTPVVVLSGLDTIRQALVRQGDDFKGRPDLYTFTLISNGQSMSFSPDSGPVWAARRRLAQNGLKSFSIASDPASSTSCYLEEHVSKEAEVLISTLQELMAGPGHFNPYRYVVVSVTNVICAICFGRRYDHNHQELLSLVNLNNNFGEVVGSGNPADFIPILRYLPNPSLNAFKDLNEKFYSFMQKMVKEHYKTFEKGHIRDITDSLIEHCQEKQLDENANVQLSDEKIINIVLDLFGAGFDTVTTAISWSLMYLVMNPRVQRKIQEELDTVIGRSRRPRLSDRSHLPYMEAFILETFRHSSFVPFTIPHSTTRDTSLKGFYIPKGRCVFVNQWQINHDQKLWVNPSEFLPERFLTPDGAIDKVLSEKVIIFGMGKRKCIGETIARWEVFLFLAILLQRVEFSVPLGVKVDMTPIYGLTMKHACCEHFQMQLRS
Chain of human CYP2D6, CYP2D6 (gene 1565) (P10635 whole entry, looked up): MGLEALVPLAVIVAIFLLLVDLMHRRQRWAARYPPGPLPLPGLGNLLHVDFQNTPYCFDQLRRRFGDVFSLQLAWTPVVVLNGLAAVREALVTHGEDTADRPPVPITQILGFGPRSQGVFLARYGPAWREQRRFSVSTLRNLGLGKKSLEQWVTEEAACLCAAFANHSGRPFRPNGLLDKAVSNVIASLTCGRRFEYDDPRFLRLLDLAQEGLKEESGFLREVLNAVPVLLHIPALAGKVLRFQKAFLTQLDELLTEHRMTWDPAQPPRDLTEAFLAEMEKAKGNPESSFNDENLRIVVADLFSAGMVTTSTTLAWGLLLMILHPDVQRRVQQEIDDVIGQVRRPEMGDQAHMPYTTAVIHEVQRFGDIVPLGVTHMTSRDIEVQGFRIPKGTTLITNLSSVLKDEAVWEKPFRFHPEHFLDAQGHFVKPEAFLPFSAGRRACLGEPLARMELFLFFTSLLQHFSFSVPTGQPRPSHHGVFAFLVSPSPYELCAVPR

On to `O=C(O)c1ccccc1-n1cc(C(=O)O)c(=O)c2cc(Nc3c(F)cc(F)cc3Cl)c(Cl)cc21`, for which the outcome in assay [1] is “inactive”; in assay [2], “inactive”; in assay [3] it was “inactive”; in assay [4], “inactive”; in assay [5], “inactive”; with CD38, CD38 (gene 952), “inactive”. For the same compound, the outcome in the assay with CD40, CD40 (gene 958) was “inactive”; in the assay with CD69, CD69 (gene 969), “inactive”; in [6], “inactive”; in assay [7], “inactive”; in [8], “inactive”; in assay [9] it was “inactive”. Further, the outcome in assay [10] was inactive.

A word on the AC50: it is the concentration giving half of the maximal activity seen. In the case of `COc1ccc2cc(S(=O)(=O)N[C@H](CC(=O)N[C@H](Cc3ccc(CN4[C@H](C)CCC[C@@H]4C)cc3)C(=O)N(C)C(C)C)c3ccc4c(c3)OCO4)ccc2c1`, the AC50 in assay [1] is 31.1 µM (active); in assay [2], 19.1 µM (active); in [3], 33.9 µM (active); in assay [4] it was 33.6 µM (active); in [5], 11.3 µM (active); with CD38, CD38 (gene 952) it was 26.2 µM (active). The AC50 is 24 µM (active) with CD40, CD40 (gene 958); 24.5 µM (active) with CD69, CD69 (gene 969); 19.1 µM (active) in assay [6]; 31.7 µM (active) in assay [7]; 14.8 µM (active) in assay [8]; 12 µM (active) in assay [9]. For the same compound, in assay [12], the AC50 was 0.305 µM (active). The outcome in assay [11] was inactive.

`O=C=NCCCCCCN=C=O`: the outcome is “inactive” in assay [1]; “inactive” in assay [2]; “inactive” in assay [3]; “inactive” in assay [4]; “inactive” in assay [5]; “inactive” in the assay with CD38, CD38 (gene 952). Moreover, the outcome in the assay with CD40, CD40 (gene 958) is “inactive”; with CD69, CD69 (gene 969) it was “inactive”; in assay [6] it was “inactive”; in [7] it was “inactive”; in [13], “inactive”; in assay [8], “inactive”. In addition, the result in assay [10] was inactive. Also, in assay [9], the AC50 is 15.8 µM (active).

On to `O=c1ccc2ccccc2o1`, for which the outcome is “inactive” in [1]; “inactive” in [2]; “inactive” in assay [3]; “inactive” in [4]; “inactive” in [5]; “inactive” in the assay with CD38, CD38 (gene 952). Further, the outcome is “inactive” in the assay with CD40, CD40 (gene 958); “inactive” with CD69, CD69 (gene 969); “inactive” in [6]; “inactive” in assay [7]; “inactive” in [8]; “inactive” in [9]. Also, the outcome in assay [10] was inactive.

In the case of `CCO[Si](CCCNC(N)=O)(OCC)OCC`, the outcome is “inactive” in assay [1]; “inactive” in [2]; “inactive” in assay [3]; “inactive” in assay [4]; “inactive” in assay [5]; “inactive” with CD38, CD38 (gene 952). The outcome in the assay with CD40, CD40 (gene 958) was “inactive”; with CD69, CD69 (gene 969) it was “inactive”; in assay [6], “inactive”; in [7] it was “inactive”; in assay [8], “inactive”; in assay [9], “inactive”. For the same compound, the outcome in assay [10] was inactive.

Turning to `CN1C(=O)CC[C@H]1c1cccnc1`, the outcome is “inactive” in assay [1]; “inactive” in assay [2]; “inactive” in assay [3]; “inactive” in assay [4]; “inactive” in assay [5]; “inactive” with CD38, CD38 (gene 952). Moreover, the outcome in the assay with CD40, CD40 (gene 958) was “inactive”; with CD69, CD69 (gene 969) it was “inactive”; in assay [6], “inactive”; in assay [7], “inactive”; in assay [13], “inactive”; in assay [8], “inactive”. The result in [9] and in assay [10] was inactive.
